# Screening data as filed in PubChem BioAssay.
# BLM inh: blocks DNA unwinding by human BLM helicase | Potency, µM (top dose mostly 56.1 µM), without a hit: at the top dose activity change, negative = inhibition, actives largely listed as inhibitors | P54132 | recombinant BLM DNA unwinding, fluorescence dequenching | AID 2528 | 0.2% of 350,000 active;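 also: plate controls were vehicle for no effect and no enzyme for full effect; nearly all actives have a fitted effect of over 35% in size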
# TRb-SRC2 inh: TRbeta-SRC2 interaction inhibition. P10828. 0.065% of 280,000 active. TRbeta-SRC2 peptide binding, fluorescence polarization; receptor liganded with 1 µM T3. Potency, µM (series often up to 106 µM), inactives show top-dose activity change, negative = inhibition, actives largely listed as inhibitors;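 also: plate controls were bound peptide for no effect and peptide without receptor for full effect; nearly all actives have a fitted effect of over 50% in size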
# Target sequence (P10828 whole entry, looked up): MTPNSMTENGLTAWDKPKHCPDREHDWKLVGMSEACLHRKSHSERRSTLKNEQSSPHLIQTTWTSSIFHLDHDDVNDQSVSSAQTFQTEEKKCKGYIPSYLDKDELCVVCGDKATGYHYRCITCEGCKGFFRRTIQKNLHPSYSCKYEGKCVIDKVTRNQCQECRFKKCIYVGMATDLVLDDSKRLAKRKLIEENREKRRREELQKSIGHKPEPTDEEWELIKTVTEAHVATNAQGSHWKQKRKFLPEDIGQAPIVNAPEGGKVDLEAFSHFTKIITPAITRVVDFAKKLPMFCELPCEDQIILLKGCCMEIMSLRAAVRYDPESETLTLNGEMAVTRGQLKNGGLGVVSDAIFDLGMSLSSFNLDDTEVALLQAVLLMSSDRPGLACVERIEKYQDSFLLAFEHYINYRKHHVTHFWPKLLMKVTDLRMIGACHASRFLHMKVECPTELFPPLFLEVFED
#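 Fluorescence polarization of 20 nM Texas Red SRC2 peptide (20-aa NR interaction domain) bound to 0.6 uM human TRb ligand-binding domain, with 1 uM T3, after 5 hr at ambient temperature; inhibition seen as decreased polarization.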
# TR SRC2 fluor cs: counter-screen for TRb-SRC2 inhibitors: fluorescence interference | Potency, µM (doses to about 106 µM), for inactives: at the top dose fluorescence change, negative = quenching | 0.29% of 280,000 active | AID 1479 | TRb/SRC2 Texas Red total fluorescence interference; active = well fitted curve in either direction with a large enough effect; inconclusive = small, poorly fitted or top-dose-only effect
#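 Human TRβ ligand-binding domain (0.6 uM) and Texas Red SRC2 peptide (20 nM) in Tris buffer with 1 uM T3 and 5% DMSO were incubated with pinned compound for 5 hr at ambient temperature. Total fluorescence was computed as S + 2P (555/632 nm).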
# RECQ1 inh: blocks DNA unwinding by human RECQ1. RECQ1 DNA unwinding, red fluorescence kinetic read. Potency, µM (doses to about 57.3 µM), for inactives: at the highest dose activity, negative = inhibition, actives largely listed as inhibitors. 0.54% of 240,000 active;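 also: plate controls were vehicle for no effect and no enzyme for full effect; nearly all actives have a fitted effect of over 30% in size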
#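 50 nM RECQ1T1 preincubated 15 min with compound in Tris pH 8.0 buffer with MgCl2, DTT, Tween-20 and 2.5 ug/ml poly(dI-dC); started with 200 nM TAMRA/BHQ-2 forked duplex and 2 mM ATP. Unwinding read as fluorescence (525/598 nm), two reads 2 h apart.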
# Starred values were filed as active, the others as inactive; i = inactive; ? = inconclusive; nt = not tested or not shown; ! = not confirmed by another sample; [ ] = another dose, or the depositor's remark. Most compounds without a hit are left out; they make up all but 0.64% or so of the library. Unless noted, calls follow the shape of the dose curve; as a rule, active = well fitted curve in the direction sought with a large enough effect; inconclusive = small, poorly fitted or top-dose-only effect, or another doubt; inactive = no such curve, though single readings can be large; an effect the other way counts as inactive or inconclusive. Unless noted, % is scaled to controls: 0 for no effect and ±100 for the full control effect; potency is read from the fitted curve at half-maximal effect.
SMILES,BLM inh,TRb-SRC2 inh,TR SRC2 fluor cs,RECQ1 inh
O=C(Nc1cc2c(cc1C(=O)c1ccccc1Cl)OCCO2)c1ccccc1,-11%,?,0.089µM*[quencher],nt
O=C1NN(c2ccccc2)C(=O)/C1=C/c1ccc(Sc2cccc3ccccc23)o1,?,3%,-3%,20µM*
CCOCCOCCOCC,nt,4%[201 µM],1%[201 µM],nt
CCN(CC)c1cc(Cl)c2nonc2c1N,-8%,-1%,-4%,-1%
CN(C)c1ccc(C2CC(c3c(O)n(C4CCCCC4)c(=O)[nH]c3=O)=Nc3ccccc3S2)cc1 (centres undefined),-1%,-8%,-1%,nt
CCc1nc(SC)ncc1C(=O)NCc1cccc(Br)c1,-1%,13%,12%,nt
O=C(NCC(c1cccnc1)N1CCN(Cc2ccccc2)CC1)C(=O)Nc1cccc(Cl)c1 (centres undefined),0%,-7%,-2%,nt
CCC1=C(c2ccc(C)cc2)S(=O)(=O)N=C1N1CCC(C(=O)N2CCCCC2)CC1,-1%,0%,-3%,nt
CC1(C)Cc2c(c(-c3ccco3)nc3sc4c(NCCO)ncnc4c23)CO1,4%,0%,-1%,i
Oc1cc(O)c2c(c1)O[C@H](c1ccc(O)c(O)c1)[C@@H](O)C2,-3%,-1%,-3%,?
Oc1ccc(/C=N/NC(=S)Nc2cccnc2)cc1O,-5%,-4%,-9%,8.9µM*
COc1ccc(NC(=O)CN(c2cccc(C)c2C)S(=O)(=O)c2ccccc2)cc1OC,-12%,5%,-2%,nt
C/C1=C2/[N-]C(C(CC(N)=O)[C@@]2(C)CCC(=O)NCC(C)OP(=O)([O-])O[C@H]2[C@@H](O)[C@@H](n3cnc4cc(C)c(C)cc43)O[C@@H]2CO)[C@]2(C)N=C(/C(C)=C3N=C(/C=C4N=C1C(CCC(N)=O)C\4(C)C)[C@@H](CCC(N)=O)[C@]\3(C)CC(N)=O)[C@@H](CCC(N)=O)[C@]2(C)CC(N)=O.CC(=O)O.[Co] (some centres undefined),25µM*,nt,nt,nt
Cc1ccccc1-c1nc2c3c(-c4ccccc4)c(-c4ccccc4)oc3ncn2n1,1%,1%,2%,nt
CCN=c1scc(C)n1/N=C/c1ccc(O)c(O)c1O,-19%,1%,-19%,25µM*
Cc1c2cnn(-c3ccccc3)c(=O)c2c(C)n1CC(=O)NCc1ccccc1Br,-2%,1%,0%,nt
CCOc1cc(/C=C2/SC(=S)N(CC3CCCO3)C2=O)ccc1O (centres undefined),-13%,10%[53 µM],4%[53 µM],14µM*
COc1ccc(N=C2NC(=O)S/C2=C\c2ccc(N(C)C)cc2)cc1,2%,32µM*,50µM*[fluorescent],-13%
O=S(=O)(NCc1ccc(Cl)cc1)c1ccc2[nH]c3c(c2c1)CCCC3,-15%,-7%,25µM*[quencher],nt
COC(=O)c1ccc(O)cc1,1%,0%,0%,-3%
O=C(NCc1ccc(F)cc1)C1CCCN(c2ncnc3onc(-c4ccc(F)cc4)c23)C1 (centres undefined),-2%,-28%,16µM*[quencher],nt
Cc1ccc2nc(-c3ccccc3N)[nH]c2c1,-9%,9%,-15%,i
Cc1ccc(Nc2nc(N)c([N+](=O)[O-])c(NCCO)n2)cc1C,0%,4%,-3%,0%
CCOc1cc(/C=C2\SC(=S)N(C(C(=O)O)c3ccccc3)C2=O)ccc1O (centres undefined),?,7%,0%,7%
O=C(/C=C/c1ccc(Cl)cc1)N1CCN(c2c(Cl)cccc2[N+](=O)[O-])CC1,-7%,-6%,-1%,-8%
SMILES,BLM inh,TRb-SRC2 inh,TR SRC2 fluor cs,RECQ1 inh
O=C(c1cnc2c(c1)COc1ccc(Cl)cc1-2)c1ccccc1O,-4%,-15%,7.9µM*![quencher],i
C=C(C)C(=O)Nc1cccc(C2=NOC3(C2)C[C@@H](C(N)=O)N(C(=O)C2(C)CC2)C3)c1 (some centres undefined),4%,-9%,-3%,10µM*
Cc1ccc2nc(C)cc(C(=O)OCC(=O)c3ccc(Cl)c([N+](=O)[O-])c3)c2c1,-7%,-9%,-2%,-2%
Cc1ccc(CN2CCN(/N=C/c3ccc(C(=O)O)cc3)CC2)cc1,-17%,-6%,0.063µM*[quencher],-7%
CC(COc1ccc(C(C)(C)C)cc1)OS(=O)OCCCl (centres undefined),nt,-1%[201 µM],0%[201 µM],nt
CCn1c(SCC(=O)Nc2nccs2)nnc1-c1ccc(S(=O)(=O)N2CCCCCC2)cc1,-2%,2%,-3%,-14%
C[C@]12CC[C@@H]3c4ccc(O)cc4CC[C@H]3[C@@H]1CC[C@@H]2O,-7%,1%,-2%,32µM*!
Cc1ccccc1Nc1c(-c2cccc(N(C)C)c2)nc2ccc(Br)cn12,-4%,-3%,-1%,nt
Oc1cc(O)cc(/C=C/c2ccc(O)c(O)c2)c1,-13%,?,50µM*![quencher],-10%
COc1ccc(CNC(=O)COC(=O)Cc2ccc(Cl)cc2Cl)cc1,-6%,?,35µM*[quencher],-16%
CCN1/C(=C/C=C/c2sc3ccccc3[n+]2CC)Sc2ccccc21,32µM*,nt,nt,nt
Cc1cc(C(=O)O)ccc1-c1ccc(/C=C2\SC(=O)N(CC(=O)Nc3ccc4c(c3)OCO4)C2=O)o1,11µM*,nt,nt,nt
C=C(C)C(=O)Nc1cccc(C2=NOC3(C2)C[C@H](C(N)=O)N(C(=O)COc2ccc(Cl)cc2)C3)c1 (some centres undefined),-15%,8%,-1%,18µM*
COc1ccc(Nc2nc(N)c3cc(OC)c(OC)cc3n2)cc1,16µM*,3%,-6%,nt
CN=C1CC(C)(C)CC(=O)/C1=C(/O)CCCN1C(=O)c2ccccc2C1=O,0%,-1%,1%,-4%
COc1ccc(Cl)cc1NC(=O)C(C)n1nnc2sc3c(c2c1=O)CCCC3 (centres undefined),-3%,-1%,0%,nt
CC1=CC2(O)OCCN(CCO)C2=CC1=O (centres undefined),?,-16%,-25%,25µM*
CCS(=O)(=O)N1CC(=O)N(c2ccc(Cl)cc2)C(C)(C(=O)NC2CCCCCC2)C1 (centres undefined),0%,-5%,18µM*[quencher],nt
Cc1ccc(Cl)cc1N1CCN(C(=O)Cn2nc(C)n3c(cc4sccc43)c2=O)CC1,-5%,-9%,79µM*[quencher],nt
CC(C)N1CC2=C(OC(N)=C(C#N)C2c2cccnc2)/C(=C/c2cccnc2)C1 (centres undefined),1%,45µM*,45µM*[fluorescent],17%
O=C(c1cccc(F)c1)N1CCC(N2CCCCCC2)CC1,0%,-2%,-2%,-3%
Cc1ccc(S(=O)(=O)NCc2ccc3c(c2)cc(C)n3C)cc1,-8%,?,45µM*[fluorescent],-18%
O=C1CC(NC(=O)C(F)(F)F)=NN1c1ccccc1,0%,-8%,0%,-1%
O=C(Nc1cccc(Cl)c1)c1cc(N=Nc2ccc([N+](=O)[O-])cc2Cl)ccc1O,18µM*,2%,-5%,-5%
COCCCNC(=O)c1cccn2c(=O)c3cc4ccccc4cc3nc12,1%,-13%,-14%,-1%
O=C(O)c1ccc(COc2ccccc2/C=C2/NC(=O)N(c3cccc(Cl)c3)C2=O)cc1,20µM*,8%,-1%,?
O=C(COC(=O)c1ccc([N+](=O)[O-])s1)Nc1ccc(Cl)cn1,-18%,2%,0%,-13%
CC(C)C(=O)OCC(C)(C)C(O)C(C)C (centres undefined),nt,2%[201 µM],2%[201 µM],nt
